# Reference: PubChem BioAssay
# Active and inactive are the calls of the source.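 Rule for the calls: active = viability increase at or above a cutoff of the median across tested compounds plus 3 SD (cut at about 8.5% in these data, passing the limit was not always enough); inconclusive = some gains above the cutoff, reason not given; inactive = the rest.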
# Experiment: doxorubicin toxicity protection in MRP-1 cells – H69AR cells, CellTiter-Glo, duplicate, MRP-1 activator project, pilot screen (AID 807);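 note: compound pretreatment 18-22 h then 72 h combined with doxorubicin; 0% = doxorubicin alone and 100% = vehicle without doxorubicin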
# Details: H69AR viability with doxorubicin, CellTiter-Glo luminescence; at 10 µM; stronger effect = higher value
row,SMILES,viability increase
1,CC1CCc2nn(CC(=O)NCc3ccc4c(c3)OCO4)cc2C1 (stereo not given),-0.84% (inactive)
2,CCC(C)(C(=O)NC1CCCC1)N(Cc1cccs1)C(C)=O (stereo not given),-0.17% (inactive)
3,COc1ccc(CCNC(=O)c2cnn3ccccc23)c(OC)c1OC,-1.15% (inactive)
4,CC1CCCN(S(=O)(=O)c2coc(C(N)=O)c2)C1 (stereo not given),-0.1% (inactive)
5,Cn1c(C(=O)NCC2CCCO2)cc2c(=O)n(C)c3ccccc3c21 (stereo not given),-4.43% (inactive)
6,O=C(Nc1cnn(Cc2ccc(Cl)cc2Cl)c1)c1noc2c1CCCC2,-0.32% (inactive)
7,Clc1cccc(N2CCN(Cc3nc(-c4ccccc4)no3)CC2)c1,-2.61% (inactive)
8,COC(=O)C1=C(C)NC(C)=C(C(=O)OC)C1C1CC=CCC1 (stereo not given),-4.18% (inactive)
9,Cc1nnc(SCC(=O)NCc2ccccc2)s1,-1.46% (inactive)
10,CC1=C(C(=O)Nc2ccc(F)cc2)C(c2cccc(C)c2)n2nc(CCCO)nc2N1 (stereo not given),-0.66% (inactive)
11,CCOc1ccc(OCCCCN(C)C)cc1,-0.48% (inactive)
12,CCCC(=O)C1=C(N(C)c2ccccc2)CC(C)(C)C(C(=O)OC)C1=O (stereo not given),-3.32% (inactive)
13,CC1Cc2ccccc2N1C(=O)C12CCC(C)(C(=O)C1)C2(C)C (stereo not given),-0.66% (inactive)
14,CC1CN(c2ccc(Oc3ccccc3)cc2)c2nc3c(c(=O)n(CC(N)=O)c(=O)n3C)n2C1 (stereo not given),-3.54% (inactive)
15,COc1ccc(N2CCN(C(c3ccccc3)c3sc4nc(C)nn4c3O)CC2)cc1 (stereo not given),-1.28% (inactive)
16,O=C(CCn1c(=O)oc2ccccc21)NCc1ccco1,-1.66% (inactive)
17,COc1cccc(C2CC(c3ccc(C)cc3)n3nc(N)nc3N2)c1 (stereo not given),-1.45% (inactive)
18,Cc1onc(-c2c(Cl)cccc2Cl)c1C(=O)NCC1CCCO1 (stereo not given),-1.12% (inactive)
19,CC(=O)Nc1cccc(NC(=O)CSc2nn3c(=O)c(C)nnc3s2)c1,0.35% (inactive)
20,Cc1ccc2cc(CCNC(=O)C(C)C)c(=O)[nH]c2c1C,-0.61% (inactive)

row,SMILES,viability increase
1,CCOC(=O)c1c(C)n(C)c2c(C)cc(O)c(OC(C)=O)c12,-5.24% (inactive)
2,CC(C)(O)C#Cc1ccc(C(=O)N2CCN(C(=O)c3ccco3)CC2)cc1,-0.62% (inactive)
3,COc1ccc(-n2ncc3c(N4CCC(C)CC4)ncnc32)cc1,-2.39% (inactive)
4,CCc1nc2sc(C)c(C)c2c(=O)n1CCO,-1.82% (inactive)
5,COc1cc2c(cc1OC)CN(C(=O)CSc1nc3[nH]ncc3c(=O)n1-c1ccccc1)CC2,-1.5% (inactive)
6,Cc1ccccc1-n1c(Cn2c(=O)sc3ccccc32)nnc1SCC(N)=O,1.68% (inactive)
7,Cc1nc2sc(C(c3cccs3)N3CCOCC3)c(O)n2n1 (stereo not given),-0.31% (inactive)
8,Cc1nc2ccccc2c2oc(C(=O)N3CCN(C(=O)c4ccco4)CC3)cc12,-5.18% (inactive)
9,CCC(C)NC(=O)c1cn(CC)c2ccc(S(=O)(=O)N(C)C)cc2c1=O (stereo not given),-2.73% (inactive)
10,O=C(OCN1C(=O)c2ccccc2C1=O)C1CCCCC1,-2.19% (inactive)
11,O=C(Nc1nc(-c2ccccn2)cs1)C1CC1,0.73% (inactive)
12,COCCOC(=O)C1=C(C)N=c2s/c(=C\c3cccs3)c(=O)n2C1c1cccs1 (stereo not given),-0.91% (inactive)
13,CCOC(=O)c1sc2nc(NC(=O)C(C)(C)C)sc2c1C,-4.43% (inactive)
14,Cn1c(Cc2ccccc2)nnc1SCC(=O)NC1CCCCC1,0.74% (inactive)
15,CCCNC(=O)C1CC(=O)N(c2ccc(OCC(=O)Nc3cc(C)cc(C)c3)cc2)C1 (stereo not given),-4.47% (inactive)
16,O=P(O)(CN1CCCCCC1)CN1CCCCCC1,1.45% (inactive)
17,O=c1oc2c3c4c(cc2cc1-c1nc2ccccc2[nH]1)CCCN4CCC3,-5.62% (inactive)
18,CCOC(=O)c1[nH]c(C)c(C(=O)NC)c1C,-0.95% (inactive)
19,CCCOc1ccc(C2C(C(=O)OC)=CN(CCOC)C=C2C(=O)OC)cc1,-2.37% (inactive)
20,CCCCN(CC)CCCNC(=O)c1cc2c(=O)n(C)c3ccccc3c2n1C,-7.73% (inactive)
